Assay outcomes (PubChem)
Shown are actives, neighbours in structure and some others; about 19% of the full set was active somewhere.
HT1080NT lethal = kills 2HG-producing HT-1080-NT fibrosarcoma cells. AID 686970. Potency, µM (highest dose often 46.1 µM), actives largely listed as cytotoxic. actives 1.6% (n = 360,000). HT-1080-NT fibrosarcoma viability, CellTiter-Glo ATP luminescence, 48 h;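 further: NT is the 2HG producing partner of a matched IDH1 knockdown line; nearly all actives have a fitted effect of over 55% in size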
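Viability by CellTiter-Glo luminescence after 48 h compound exposure at 37C of HT-1080-NT cells (750/well, RPMI, 5% FBS). % activity scaled between DMSO wells and medium-only wells, then curve-fitted and categorized by curve class.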
HT1080 IDH1KD tx = toxicity to HT-1080 IDH1 knockdown cells (counter line); HT-1080 IDH1 knockdown viability, ATP luminescence, 48 h; Potency, µM (top dose mostly 46.1 µM), usual class: cytotoxic; actives 2% (n = 360,000); AID 686971
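In this qHTS, HT-1080 cells depleted of IDH1 are exposed for 48 h at 37 °C to compound titrations. Toxicity is scored from CellTiter-Glo luminescence, with DMSO as full viability and medium alone as none.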
IL-1B inflam inh = blocks inflammasome-driven IL-1 beta release; actives 4.7% (n = 360,000); activity change, % at 57.5 µM; THP-1 LPS/ATP IL-1B secretion, AlphaLISA, 16 h; active compounds read low; in the data active means activity change below about -50%; inconclusive means mostly about -30% to -49%
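Secreted IL-1B measured by AlphaLISA bead assay after 16 h compound exposure of THP-1 cells; compounds (final up to 57.5 uM) added 1 h before LPS (250 ng/mL) and ATP (1.25 mM) stimulation; lower signal means less secretion.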
TDP1 cell noCPT = qHTS for Inhibitors of human tyrosyl-DNA phosphodiesterase 1 (TDP1): qHTS in cells in absence of CPT; DT40 Tdp1-/- hTDP1 cells, no CPT, ATP luminescence, 48 h; Potency, µM (top dose mostly 46.2 µM), hits mostly inhibitors; actives 15% (n = 420,000); further: nearly all actives have a fitted effect of over 55% in size
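DT40 Tdp1-/-;hTDP1 cells, no CPT (DMSO vehicle only), 400 cells/well; compounds pin-transferred; ≥48 hr, 37 °C; CellTiter-Glo 30 min RT dark, luminescence read.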
DT40 TDP1 CPT = growth inhibition of DT40 Tdp1-/-;hTDP1 cells with camptothecin (screen for TDP1 inhibitors); actives 12% (n = 420,000); Potency, µM (series often up to 46.2 µM), usual class: inhibitors; chicken DT40 Tdp1-/-;hTDP1 cells + 20 nM CPT, ATP luminescence, 48 h; further: nearly all actives have a fitted effect of over 55% in size
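Chicken DT40 Tdp1-/- cells complemented with human TDP1, 400 cells/well, exposed to compounds plus 20 nM camptothecin for at least 48 h at 37 C; viability read as ATP content by CellTiter-Glo luminescence.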
Each line names hits and unclear results; the compound was inactive in the other large screens. Unless noted, the call rests on the fitted dose curve; in most records, active means well fitted curve in the direction sought with a large enough effect; inconclusive means small, poorly fitted or top-dose-only effect, or another doubt; inactive means no such curve, though single readings can be large; an effect the other way counts as inactive or inconclusive.

CC(=O)NCCn1c(SCc2ccc(C)cc2)nc2ccccc2c1=O	TDP1 cell noCPT 21µM, DT40 TDP1 CPT 23µM
Cc1cccc(N2CCN(C(=O)CC(NC(=O)c3ccccc3)c3ccccc3)CC2C)c1 (stereo not drawn)	TDP1 cell noCPT 29µM, DT40 TDP1 CPT inconclusive
CC(C)[C@H](NC(=O)N1CCn2c1nc1ccccc12)C(=O)NCc1ccc(F)cc1	IL-1B inflam inh -94, DT40 TDP1 CPT inconclusive
Cc1ccc2c(c1)-c1[nH]c(=S)ncc1CS2	TDP1 cell noCPT 18.4µM, DT40 TDP1 CPT inconclusive
O=C1c2ccccc2NC(c2ccc(Br)s2)N1O (stereo not drawn)	HT1080NT lethal inconclusive, HT1080 IDH1KD tx inconclusive, TDP1 cell noCPT 11.6µM, DT40 TDP1 CPT 10.3µM
COc1ccccc1CNc1cc(-c2ccccc2)ccc1OC	none
CCc1ccc(NC(=O)N2CCN(c3ccc(F)cc3)CC2)cc1	TDP1 cell noCPT 26µM, DT40 TDP1 CPT inconclusive
O=C(c1ccccc1)c1ccc(NCCCn2ccnc2)c([N+](=O)[O-])c1	IL-1B inflam inh -74, TDP1 cell noCPT inconclusive
Cc1cc(C)c2c3c(cn2n1)c(=O)n(C)c(=O)n3C	none
C=CCn1c(SCC(=O)Nc2cc(C)c(Cl)cc2OC)nnc1-c1ccco1	HT1080NT lethal inconclusive, HT1080 IDH1KD tx inconclusive, IL-1B inflam inh inconclusive, TDP1 cell noCPT inconclusive
O=C(Nc1ccccc1Oc1ccccc1)c1cc([N+](=O)[O-])ccc1Cl	TDP1 cell noCPT inconclusive, DT40 TDP1 CPT 16.4µM
C=CCn1c(=O)c2ccccc2n2c(SCc3nc4ccccc4s3)nnc12	TDP1 cell noCPT 16µM, DT40 TDP1 CPT inconclusive
CCN(CC(=O)Nc1cccc(OC)c1)C(=O)c1cccc(S(=O)(=O)N2CCc3ccccc32)c1	TDP1 cell noCPT 16µM, DT40 TDP1 CPT 23µM
CCc1ccc(CN(C)C(=O)C2CCC(=O)N(Cc3ccccn3)C2)cc1 (stereo not drawn)	none
CCC(Sc1nc2cc(OC)c(OC)cc2c(=O)n1Cc1ccco1)C(=O)NCCOC (stereo not drawn)	none
CSc1ccccc1CNC(=O)C1(C)CCCN1CC(C)C (stereo not drawn)	TDP1 cell noCPT 23.1µM, DT40 TDP1 CPT 25.9µM
CC(C)NC(=O)CSc1ccccc1C(=O)N1CCN(S(=O)(=O)Cc2ccccc2)CC1	none
CC(=O)Nc1ccc(N2CCC(C)CC2)c([N+](=O)[O-])c1	HT1080NT lethal inconclusive
CCn1nc(C)c(CNC(=O)c2cc(COc3ccc(C)nc3)on2)c1C	HT1080NT lethal inconclusive, TDP1 cell noCPT inconclusive, DT40 TDP1 CPT inconclusive
COc1ccc(/C=N\NC(=O)COc2ccc(C(C)(C)C)cc2)cc1Cn1nc(C)cc1C	HT1080NT lethal inconclusive, HT1080 IDH1KD tx inconclusive, TDP1 cell noCPT 21µM, DT40 TDP1 CPT inconclusive
COc1ccc(NC(=O)CN(c2ccc(OC)c(Cl)c2)S(=O)(=O)c2ccccc2)c(OC)c1	TDP1 cell noCPT 23.1µM, DT40 TDP1 CPT inconclusive
O=C1CCCN2N=C(SCC(=O)Nc3cccc(Cl)c3)SC2=N1	HT1080NT lethal inconclusive, TDP1 cell noCPT 21µM, DT40 TDP1 CPT 16µM
Cc1ccc(-n2nc3cc(C)c(NC(=O)c4ccc(-c5ccccc5)o4)cc3n2)cc1	none (no result: HT1080NT lethal, HT1080 IDH1KD tx, IL-1B inflam inh)
CC(C)(C)c1ccc(/C=C(\c2nc3ccccc3[nH]2)S(=O)(=O)c2ccccc2)cc1	HT1080NT lethal 6.5µM, HT1080 IDH1KD tx 6.5µM, IL-1B inflam inh -96, TDP1 cell noCPT inconclusive, DT40 TDP1 CPT 23µM
COc1ccc(-c2cc(C)no2)cc1S(=O)(=O)N1CCN(c2ccccn2)CC1	IL-1B inflam inh -77, TDP1 cell noCPT 21µM, DT40 TDP1 CPT inconclusive
O=C(c1cnc(Cl)c(Cl)c1)N1CCN(S(=O)(=O)c2ccc3ccccc3c2)CC1	IL-1B inflam inh -101.8, TDP1 cell noCPT 16.4µM, DT40 TDP1 CPT inconclusive
COc1ccc([C@@H]2CC(=O)[C@@H]3CN(S(=O)(=O)c4ccc(Cl)cc4)[C@H](c4ccc(C)cc4)C[C@@H]3N2S(=O)(=O)c2ccccc2)cc1	TDP1 cell noCPT inconclusive, DT40 TDP1 CPT inconclusive
COc1ccccc1NC(=O)Cc1csc(NC(=O)c2ccccc2)n1	TDP1 cell noCPT inconclusive, DT40 TDP1 CPT inconclusive
COc1ccc(OC2C(=O)N(CCc3ccc(OC)c(OC)c3)C2c2ccc3c(c2)OCO3)cc1 (stereo not drawn)	IL-1B inflam inh inconclusive, TDP1 cell noCPT 13µM, DT40 TDP1 CPT 18µM
CN(C)S(=O)(=O)c1ccc2c(c1)C(CC(=O)O)NC2=O (stereo not drawn)	none
Cc1ccc(-c2nnn(CC(=O)N(c3ccccc3)C(C(=O)NC3CCCC3)c3ccncc3)n2)o1 (stereo not drawn)	none
CN(C)/C=N/c1ncc(C(=O)OC(C)(C)C)s1	none
CCOc1ccc(N2CC(c3nc4ccccc4n3CCCOc3ccc(OC)cc3)CC2=O)cc1 (stereo not drawn)	TDP1 cell noCPT 8.2µM, DT40 TDP1 CPT inconclusive (no result: HT1080NT lethal, HT1080 IDH1KD tx, IL-1B inflam inh)
CC12CCC(C(N)C1=O)C2(C)C (stereo not drawn)	none
CCN1CCCC1CNCc1cc2ccc(SC)cc2nc1-c1cc(OC)ccc1OC (stereo not drawn)	none (no result: HT1080NT lethal, HT1080 IDH1KD tx, IL-1B inflam inh)
CC1(C)OC(=O)C2(Cc3ccc(Cl)cc3N3CCCC32)C(=O)O1 (stereo not drawn)	TDP1 cell noCPT inconclusive (no result: HT1080NT lethal, HT1080 IDH1KD tx, IL-1B inflam inh)
Cc1ccc(C)c(Cn2c(=O)n(CCC(=O)NCc3ccco3)c(=O)c3ccccc32)c1	none
Cn1cnc2nc(Cl)nc(Cl)c21	HT1080NT lethal inconclusive, HT1080 IDH1KD tx inconclusive, IL-1B inflam inh -93, TDP1 cell noCPT 1.2µM, DT40 TDP1 CPT 1.6µM
CC(C)C(=O)NCC(c1ccc2c(c1)OCO2)N1CCOCC1 (stereo not drawn)	none
Cc1cc(NC(=O)CSc2nnc3c4c(C)c(C)sc4ncn23)no1	TDP1 cell noCPT 18µM, DT40 TDP1 CPT inconclusive
CC(C)c1cc(Cn2c3ccccc3c(=O)n2C(C)CBr)on1 (stereo not drawn)	TDP1 cell noCPT inconclusive, DT40 TDP1 CPT inconclusive
CC(=O)c1cccc(NS(=O)(=O)c2ccc(N/C=C/C(=O)c3ccc(F)cc3)cc2)c1	HT1080NT lethal inconclusive, HT1080 IDH1KD tx inconclusive, IL-1B inflam inh -76, TDP1 cell noCPT 18µM, DT40 TDP1 CPT 12µM
Cn1c(NCCc2ccncc2)nc2cc(-c3ccccc3)sc2c1=O	TDP1 cell noCPT inconclusive, DT40 TDP1 CPT 25.9µM
